Source: PubChem BioAssay (NCATS)
Inconclusive results are not listed. The source made the active and inactive calls. Unless noted, calls come from the whole dose curve; as a rule, active = well fitted inhibition curve with a large enough effect; inconclusive = small, poorly fitted or top-dose-only effect; inactive = flat fitted curve, though single readings scatter.

Legend:
[1] = molecular target: Glucocorticoid receptor (Homo sapiens) (UniProt P04150); test: GR-EFC Redistribution (AID 451; calls by dose curve; note: potency is the fitted concentration of half-maximal effect); conditions: CHO-K1 GR-EFC translocation, beta-gal luminescence, 2 h
Method in brief: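 CHO-K1 cells expressing nuclear EA and GR-ED fragments of b-gal; compounds titrated up to 46 uM final, 2 h at 37 C. GR nuclear translocation read as complemented b-gal luminescence after 1 h RT detection.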

[2] = molecular target: Mitogen-activated protein kinase 10 (Mus musculus) (UniProt Q61831); test: JNK3 AlphaScreen Assay (AID 530; active = well fitted curve in either direction with a large enough effect, not every such curve was filed as active;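 note: kinase came from lysate of stimulated human HepG2 cells; signal reports phosphorylation of biotinylated GST-cJun 1-79 at Ser73 with 10 µM ATP; % is set by controls: 0 for no effect and ±100 for the full control effect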)
Method in brief: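 HepG2 lysate (IL-1b/TNFa pre-activated) + biotin-GST-cJun 1-79 + anti-pSer73 cJun; cpd titration, 15 min RT; ATP 10 uM start; Tris pH 7.6, MgCl2, DTT, vanadate; beads in EDTA buffer; AlphaScreen.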

[3] = qHTS Assay for Lipid Storage Modulators (AID 1519; calls by dose curve; for activity change, negative = inhibition: % is set by controls: 0 for no effect and ±100 for the full control effect); conditions: Drosophila S3 cells, BODIPY lipid droplet/cell ratio, laser cytometry, cells loaded with oleic acid
Method in brief: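 Cells seeded at 5,000 per well were treated with compounds over a concentration series and loaded with oleic acid (400 uM, as added). Lipid droplet fluorescence (488 nm excitation, 500-530 nm channel) was read by laser-scanning cytometry and normalized to 20 uM Triacsin C.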

[4] = molecular target: Ubiquitin carboxyl-terminal hydrolase 1 (Homo sapiens) (UniProt O94782); test: Inhibitors of USP1/UAF1: Pilot qHTS (AID 504865);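 note: rhodamine fluorescence freed from ubiquitin-rhodamine substrate followed over time; top concentration of the series differs between compounds; % is set by controls: 0 for no effect and ±100 for the full control effect; nearly all actives have a fitted effect of over 35% in size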
Method in brief: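 Deubiquitinase activity followed as kinetic rhodamine fluorescence release from 150 nM Ub-Rho. 1 nM USP1/UAF1 with compound, after 15 min room-temperature preincubation, in HEPES pH 7.8 buffer containing TCEP, EDTA, BSA and Tween-20.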

[5] = molecular target: Luciferin 4-monooxygenase (Photinus pyralis) (UniProt P08659); test: Biochemical firefly luciferase enzyme assay for NPC (AID 624030);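 note: purified P. pyralis luciferase at 10 nM with luciferin and ATP substrate; 0% = DMSO and -100% = full luciferase inhibition by PTC124 control; nearly all actives have a fitted effect of over 70% in size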
Method in brief: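 Purified P. pyralis luciferase at 10 nM in 50 mM Tris Acetate (final), luminescence read within 5 minutes of enzyme addition to compounds. Activity normalised to PTC124 versus DMSO; concentration-response curves classed by r2, magnitude and activity.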

[6] = qHTS profiling for inhibitors of Plasmodium falciparum proliferation (AID 504749); note: nearly all actives have a fitted effect of over 60% in size; note: potency is the fitted concentration of half-maximal effect;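 for activity, negative = inhibition: 0% = DMSO vehicle and full inhibition = artemisinin control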; conditions: P. falciparum in erythrocytes, SYBR Green DNA, 72 h, at 12.8 µM (top of the series)
Method in brief: (§1)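 SYBR Green fluorescence (ex 485 nm, em 535 nm) reports parasite DNA after 72 h compound exposure of infected red cells at 0.3% parasitemia, 2.5% hematocrit; signal normalized to 0.29 uM artemisinin and vehicle wells.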

[7] = system: 3D7; test: as above; conditions: P. falciparum in erythrocytes, SYBR Green DNA, 72 h; series mostly up to 12.8 µM
Method in brief: as §1

[8] = system: C2A; test: as above; conditions: P. falciparum in erythrocytes, SYBR Green DNA, 72 h; series mostly up to 12.8 µM
Method in brief: as §1

[9] = system: CP217; test: as above; conditions: P. falciparum in erythrocytes, SYBR Green DNA, 72 h; series mostly up to 12.8 µM
Method in brief: as §1

[10] = system: CP237; test: as above; conditions: P. falciparum in erythrocytes, SYBR Green DNA, 72 h; series mostly up to 12.8 µM
Method in brief: as §1

[11] = system: CP238; test: as above; conditions: P. falciparum in erythrocytes, SYBR Green DNA, 72 h; series mostly up to 12.8 µM
Method in brief: as §1

[12] = system: CP252; test: as above; conditions: P. falciparum in erythrocytes, SYBR Green DNA, 72 h; series mostly up to 12.8 µM
Method in brief: as §1

[13] = system: CP291; test: as above; conditions: P. falciparum in erythrocytes, SYBR Green DNA, 72 h; series mostly up to 12.8 µM
Method in brief: as §1

[14] = system: CP297; test: as above; conditions: P. falciparum in erythrocytes, SYBR Green DNA, 72 h; series mostly up to 12.8 µM
Method in brief: as §1

[15] = system: ECU; test: as above; conditions: P. falciparum in erythrocytes, SYBR Green DNA, 72 h; series mostly up to 12.8 µM
Method in brief: as §1

[16] = system: HB3; test: as above; conditions: P. falciparum in erythrocytes, SYBR Green DNA, 72 h; series mostly up to 12.8 µM
Method in brief: as §1

[17] = system: PAD; test: as above; conditions: P. falciparum in erythrocytes, SYBR Green DNA, 72 h; series mostly up to 12.8 µM
Method in brief: as §1

[18] = system: SC27B; test: as above; conditions: P. falciparum in erythrocytes, SYBR Green DNA, 72 h; series mostly up to 12.8 µM
Method in brief: as §1

[19] = molecular target: 3',5'-cyclic-AMP phosphodiesterase 4B (Homo sapiens) (UniProt Q07343); test: qHTS Assay for Inhibitors of PDE-IV (AID 607; active = well fitted activation curve with a large enough effect in the main read-out, with a control signal flat, not every such curve was filed as active; note: % of control where 0% means no effect)
Method in brief: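 HEK293 ACTOne cells with CNG channel (1000/well), endogenous PDE4; membrane potential dye, compounds up to 22.9 uM final. Fluorescence Ex 535/Em 590; RO 20-1724 (100 uM final) as reference.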

[20] = system: PC26; test: qHTS profiling for inhibitors of Plasmodium falciparum proliferation (AID 504749); note: nearly all actives have a fitted effect of over 60% in size; note: potency is the fitted concentration of half-maximal effect;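 for activity, negative = inhibition: 0% = DMSO vehicle and full inhibition = artemisinin control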; conditions: P. falciparum in erythrocytes, SYBR Green DNA, 72 h; series mostly up to 12.8 µM
Method in brief: as §1

[21] = measured here: cell count channel max response
[22] = measured here: lipid channel max response

Luciferin 4-monooxygenase (Photinus pyralis), sequence (P08659 whole entry, looked up): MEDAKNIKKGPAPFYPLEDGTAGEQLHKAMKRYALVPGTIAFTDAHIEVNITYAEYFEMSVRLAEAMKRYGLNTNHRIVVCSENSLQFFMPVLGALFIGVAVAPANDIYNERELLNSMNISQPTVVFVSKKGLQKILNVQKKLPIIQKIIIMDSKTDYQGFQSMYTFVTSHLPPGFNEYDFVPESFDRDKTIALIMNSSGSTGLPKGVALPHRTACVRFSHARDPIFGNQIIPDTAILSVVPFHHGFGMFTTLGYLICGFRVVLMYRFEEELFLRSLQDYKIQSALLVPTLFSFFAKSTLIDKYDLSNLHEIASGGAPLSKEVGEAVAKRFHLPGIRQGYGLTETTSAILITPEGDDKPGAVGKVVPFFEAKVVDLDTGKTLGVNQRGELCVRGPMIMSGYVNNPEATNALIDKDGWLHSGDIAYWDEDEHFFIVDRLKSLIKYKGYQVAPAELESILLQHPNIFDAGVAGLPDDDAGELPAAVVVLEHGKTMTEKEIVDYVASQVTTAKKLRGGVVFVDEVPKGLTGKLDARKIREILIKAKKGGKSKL
Glucocorticoid receptor (Homo sapiens), sequence (P04150 whole entry, looked up, the tested form may be a part): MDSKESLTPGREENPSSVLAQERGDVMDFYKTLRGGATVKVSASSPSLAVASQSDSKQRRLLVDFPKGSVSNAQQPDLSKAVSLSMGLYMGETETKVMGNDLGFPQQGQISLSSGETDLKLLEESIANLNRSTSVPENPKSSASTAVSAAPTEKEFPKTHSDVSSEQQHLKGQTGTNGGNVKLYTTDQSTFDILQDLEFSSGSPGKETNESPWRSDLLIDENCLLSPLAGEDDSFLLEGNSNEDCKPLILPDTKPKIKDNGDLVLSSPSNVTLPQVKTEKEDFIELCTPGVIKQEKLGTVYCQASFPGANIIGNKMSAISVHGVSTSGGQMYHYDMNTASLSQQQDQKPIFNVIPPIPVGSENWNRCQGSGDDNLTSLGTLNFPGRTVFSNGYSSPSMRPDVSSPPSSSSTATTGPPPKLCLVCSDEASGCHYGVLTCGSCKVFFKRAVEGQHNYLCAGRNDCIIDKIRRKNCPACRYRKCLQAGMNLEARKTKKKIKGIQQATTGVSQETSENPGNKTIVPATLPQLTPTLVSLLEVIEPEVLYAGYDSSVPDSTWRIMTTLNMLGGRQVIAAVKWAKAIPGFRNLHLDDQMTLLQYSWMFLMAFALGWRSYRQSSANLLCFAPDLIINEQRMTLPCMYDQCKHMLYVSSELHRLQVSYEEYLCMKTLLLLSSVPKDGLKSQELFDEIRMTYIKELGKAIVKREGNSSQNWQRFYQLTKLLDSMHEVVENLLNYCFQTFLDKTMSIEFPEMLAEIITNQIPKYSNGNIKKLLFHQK
3',5'-cyclic-AMP phosphodiesterase 4B (Homo sapiens), sequence (Q07343 whole entry, looked up): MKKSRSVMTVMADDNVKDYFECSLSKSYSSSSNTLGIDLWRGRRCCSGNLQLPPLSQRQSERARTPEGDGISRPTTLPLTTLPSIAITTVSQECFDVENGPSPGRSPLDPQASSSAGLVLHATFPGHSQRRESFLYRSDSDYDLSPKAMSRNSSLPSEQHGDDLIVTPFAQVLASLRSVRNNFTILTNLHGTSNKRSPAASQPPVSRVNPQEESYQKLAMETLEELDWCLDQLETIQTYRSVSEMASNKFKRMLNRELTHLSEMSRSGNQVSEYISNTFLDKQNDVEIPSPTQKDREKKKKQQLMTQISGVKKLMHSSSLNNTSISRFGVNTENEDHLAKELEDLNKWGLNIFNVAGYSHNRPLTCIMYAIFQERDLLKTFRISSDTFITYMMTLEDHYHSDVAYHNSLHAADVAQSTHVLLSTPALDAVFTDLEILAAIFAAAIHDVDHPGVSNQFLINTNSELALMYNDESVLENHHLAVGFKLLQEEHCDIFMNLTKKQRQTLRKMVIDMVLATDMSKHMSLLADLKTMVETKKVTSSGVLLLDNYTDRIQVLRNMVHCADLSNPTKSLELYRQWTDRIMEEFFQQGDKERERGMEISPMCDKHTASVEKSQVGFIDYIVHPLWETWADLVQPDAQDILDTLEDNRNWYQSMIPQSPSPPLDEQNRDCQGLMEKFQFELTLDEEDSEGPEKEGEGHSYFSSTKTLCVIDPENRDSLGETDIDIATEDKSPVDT
Ubiquitin carboxyl-terminal hydrolase 1 (Homo sapiens), sequence (O94782 whole entry, looked up): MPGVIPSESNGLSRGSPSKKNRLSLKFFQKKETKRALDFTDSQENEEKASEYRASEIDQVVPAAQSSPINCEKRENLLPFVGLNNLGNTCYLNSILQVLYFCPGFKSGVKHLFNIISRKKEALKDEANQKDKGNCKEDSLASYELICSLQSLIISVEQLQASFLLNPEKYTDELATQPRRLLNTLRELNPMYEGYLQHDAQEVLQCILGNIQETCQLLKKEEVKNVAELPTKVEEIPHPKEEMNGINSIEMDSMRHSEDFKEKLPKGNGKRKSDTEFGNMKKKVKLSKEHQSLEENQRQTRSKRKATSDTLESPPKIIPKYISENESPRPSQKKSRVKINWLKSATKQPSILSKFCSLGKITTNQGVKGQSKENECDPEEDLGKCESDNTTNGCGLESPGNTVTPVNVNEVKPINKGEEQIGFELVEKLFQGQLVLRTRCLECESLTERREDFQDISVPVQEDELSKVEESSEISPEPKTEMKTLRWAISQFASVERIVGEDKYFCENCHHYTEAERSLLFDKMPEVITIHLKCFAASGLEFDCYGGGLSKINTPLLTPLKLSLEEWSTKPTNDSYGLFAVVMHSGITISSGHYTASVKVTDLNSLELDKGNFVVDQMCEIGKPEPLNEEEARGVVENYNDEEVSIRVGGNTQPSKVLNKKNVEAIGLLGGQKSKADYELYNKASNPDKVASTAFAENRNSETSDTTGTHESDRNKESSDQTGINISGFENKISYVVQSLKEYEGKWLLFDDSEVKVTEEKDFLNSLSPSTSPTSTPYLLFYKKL

CCN(CCCCOC(=O)c1ccc(OC)c(OC)c1)[C@@H](C)Cc1ccc(OC)cc1
inactive: Potency [1] > 20.6 µM | Potency [2] | activity change, negative = inhibition ([3]; at 25.7 µM (top of the series)) -1.1% | Potency [4] | Potency [5] | activity, negative = inhibition ([6]; parasite line A) -10.8% | activity, negative = inhibition ([6]; parasite line B) -8.1% | Potency [7] | Potency [8] | Potency [9] | Potency [10] | Potency [11] | Potency [12] | Potency [13] | Potency [14] | Potency [15] | Potency [16] | Potency [17] | Potency [18]
-6.28%: max response [3, 22]
-7.41%: max response [3, 21]

CC(=O)N[C@H](CS)C(=O)O
18.6%: max response [3, 22]
inactive: Potency [1] > 46 µM | Potency [2] | outcome [19] | activity change, negative = inhibition ([3]; at 57.5 µM (top of the series)) 4.08% | Potency [4]
2.82%: max response [3, 21]

c1ccc2c(c1)CCCc1cc(NCCN3CCOCC3)nnc1-2
-2.33%: max response [3, 22]
inactive: Potency [1] > 20.6 µM | outcome [19] | activity change, negative = inhibition ([3]; at 25.7 µM (top of the series)) -1.57% | Potency [4]
0.476%: max response [3, 21]

CC(=O)/C(C)=N\O
inactive: Potency [1] > 46 µM | Potency [2] | outcome [19] | activity change, negative = inhibition ([3]; at 57.5 µM (top of the series)) -1.01% | Potency [4]
-2.91%: max response [3, 21]
-2.64%: max response [3, 22]

CC(C)(C)CC(C)(C)c1ccc(OCOCCOCCO)c(Cc2cc(C(C)(C)CC(C)(C)C)cc(Cc3cc(C(C)(C)CC(C)(C)C)ccc3OCOCCOCCO)c2OCOCCOCCO)c1
inactive: Potency [1] > 20.6 µM | Potency [2] | outcome [19] | activity change, negative = inhibition ([3]; at 25.7 µM (top of the series)) -6.93%
-10.1%: max response [3, 21]
-15.2%: max response [3, 22]

NC[C@@H]1O[C@H](O[C@H]2[C@H](O)[C@H](O[C@@H]3O[C@H](CO)[C@@H](O)[C@H](N)[C@@H]3O)[C@@H](N)C[C@H]2N)[C@@H](O)[C@H](O)[C@@H]1O
-1.61%: max response [3, 21]
inactive: Potency [1] > 20.6 µM | Potency [2] | outcome [19] | activity change, negative = inhibition ([3]; at 25.7 µM (top of the series)) -4.16% | Potency [5] | activity, negative = inhibition ([6]; parasite line A) 3.46% | activity, negative = inhibition ([6]; parasite line B) 7.68% | Potency [7] | Potency [8] | Potency [9] | Potency [10] | Potency [11] | Potency [12] | Potency [13] | Potency [14] | Potency [15] | Potency [16] | Potency [17] | Potency [20] | Potency [18]
-7%: max response [3, 22]

C[C@@H](CNC1CCCCC1)OC(=O)c1ccccc1
inactive: Potency [1] > 20.6 µM | Potency [2] | outcome [19] | activity change, negative = inhibition ([3]; at 25.7 µM (top of the series)) -3.84% | Potency [4] | Potency [5] | Potency [8] | Potency [12]
-16.8%: max response [3, 21]
-19.5%: max response [3, 22]
active: Potency [10] 3.16 µM | Potency [16] 3.98 µM | Potency [17] 3.16 µM | Potency [20] 5.73 µM | Potency [18] 3.55 µM
